Rows were chosen to be rich in hits. Some 1.3% of all compounds tested hit in one or more screens of this group.
AI-2 QS mod: modulates the Vibrio harveyi AI-2 quorum sensing system. Vibrio harveyi JMH597 AI-2 luminescence/OD600 ratio, 9 h; stronger effect = lower value; strain lacks LuxN and CqsS sensors; 0 = neutral-control median. AID 2094. activity change, % at 7.5 µM. actives 0.4% (n = 300,000); in the data active = activity change below about -75%, passing the limit was not always enough; inconclusive = no clear call, values can overlap the other calls;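 also: luminescence divided by OD600 gain over 9 h not by final OD600 alone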
Rce1 inhib: yeast Ras-converting enzyme inhibition | yeast membranes, quenched prenylated peptide cleavage fluorescence | calls only | actives 0.27% (n = 290,000) | AID 2563;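 active = fall in fluorescence gain of 50% or more versus controls, with final raw signal at or below 3038400; inconclusive = same 50% fall but final raw signal above 3038400; inactive = fall in fluorescence gain under 50%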;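 also: plate controls were neutral control wells for no effect and wells lacking membranes for full effect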
Target sequence (Q03530 whole entry, looked up): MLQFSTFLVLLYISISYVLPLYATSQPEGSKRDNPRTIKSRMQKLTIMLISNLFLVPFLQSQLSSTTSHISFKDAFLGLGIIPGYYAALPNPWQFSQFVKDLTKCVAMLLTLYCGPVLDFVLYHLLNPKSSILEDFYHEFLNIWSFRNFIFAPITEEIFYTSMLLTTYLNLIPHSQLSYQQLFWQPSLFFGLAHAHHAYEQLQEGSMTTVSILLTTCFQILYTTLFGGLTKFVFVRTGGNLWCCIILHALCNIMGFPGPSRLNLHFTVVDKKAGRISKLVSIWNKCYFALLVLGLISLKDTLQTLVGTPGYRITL
PGC1a acetyl inh: lowers PGC1a acetylation signal in U2OS cells; AlphaScreen anti-acetyl-lysine; with virally co-expressed GCN5 acetyltransferase; inhibition, % at 15.6 µM; actives 0.17% (n = 350,000);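 active = every replicate shows inhibition of at least 40%; inconclusive = mean inhibition at least 40% but some replicate below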;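 also: 0% = neutral control wells and 100% = positive control wells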
C2C12 statin: suppression of simvastatin myotoxicity | rescue of ATP level, % at 7.49 µM | actives 0.78% (n = 330,000) | C2C12 myotubes + simvastatin, ATP luminescence, 48 h; scaled: DMSO 0, geranylgeraniol control 100 | AID 602340;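 active = mean ATP rescue above about 67%, or every replicate alone reaching that limit, limit read from the data, passing the limit was not always enough; inconclusive = no clear call, values can overlap the other calls; inactive = mean under the limit and some replicate under it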;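 also: myotubes were challenged with 10 µM simvastatin during compound exposure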
HIF act: HIF pathway transcriptional activation | actives 0.32% (n = 300,000) | AID 1910 | U2OS HRE-luciferase reporter, luminescence; normalized: DMSO 0%, desferrioxamine 100% | activation, % at 7.5 µM (by protocol);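 active = mean activation of at least 10% of the iron chelator positive control signal, with at least half of replicates also reaching 10%; inconclusive = mean and replicate majority disagree about reaching 10%; inactive = mean and most replicates under 10%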
Active calls of the source: *.

`O=C(Cn1ncc2c3ccccc3n(Cc3ccccc3F)c2c1=O)NCC1CCCO1` (configuration not stated) gave AI-2 QS mod 16, Rce1 inhib inactive, PGC1a acetyl inh -7, C2C12 statin -4 and HIF act 0.
`COCC(=O)Nc1ccc2c(c1)OC[C@@H](C)N(C(=O)c1ccccn1)C[C@@H](C)[C@H](OC)CN(C)C2=O` gave PGC1a acetyl inh -2 and C2C12 statin 10.
`CCOC(=O)c1cnn(-c2ncnc3sc(C)c(C)c23)c1N` gave AI-2 QS mod -6, Rce1 inhib inactive, PGC1a acetyl inh -1, C2C12 statin 81* and HIF act 0.
COc1cc(/C(C#N)=C/c2ccccc2)c([N+](=O)[O-])cc1OC was read as AI-2 QS mod inconclusive, Rce1 inhib inactive, PGC1a acetyl inh 10, C2C12 statin 84* and HIF act -44.
For O=C(CNC(=O)c1cccs1)OCc1ccc(Cl)cc1 the results were AI-2 QS mod -79*, Rce1 inhib inactive, PGC1a acetyl inh -5, C2C12 statin -2 and HIF act 0.
For CN(C)CCCN1C(=O)c2cccc3cccc(c23)C1=O the results were AI-2 QS mod 4, Rce1 inhib active, C2C12 statin 26 and HIF act 1.
For COc1ccc(C(=O)c2cn[nH]c2-c2ccc(C)cc2O)cc1 the results were AI-2 QS mod -86*, Rce1 inhib inactive, PGC1a acetyl inh 4, C2C12 statin -1 and HIF act 1.
CCS(=O)(=O)c1ccc(-c2cccc(NC(=O)COc3ccccc3)c2)nn1 was read as AI-2 QS mod 39, Rce1 inhib inactive, PGC1a acetyl inh -1, C2C12 statin 0 and HIF act 60*.
For CC(=O)N(C)C[C@@H]1Oc2cc(-c3ccccc3F)ccc2S(=O)(=O)N([C@H](C)CO)C[C@@H]1C the results were PGC1a acetyl inh 14 and C2C12 statin 6.
CCN(CC)c1ccc(C(=O)NNC(=O)CCl)cc1 was read as AI-2 QS mod 19, Rce1 inhib inactive, PGC1a acetyl inh 20, C2C12 statin 31 and HIF act 0.
Screening O=C(Oc1ccc(C(=S)N2CCOCC2)cc1Cl)c1ccccc1F returned AI-2 QS mod -6, Rce1 inhib inactive, PGC1a acetyl inh -3, C2C12 statin -1 and HIF act 1.
`CO[C@@H]1CN(C)C(=O)c2cc(NC(=O)C3CCC3)ccc2OC[C@@H](C)N(C(=O)CN(C)C)C[C@@H]1C` gave PGC1a acetyl inh -8 and C2C12 statin 11.
`C[C@H]1CN([C@@H](C)CO)C(=O)c2cc(NS(=O)(=O)c3ccc(F)cc3)ccc2O[C@@H]1CN(C)S(=O)(=O)c1cccs1` gave PGC1a acetyl inh -10 and C2C12 statin 81*.
Screening COc1ccccc1NC(=O)COC(=O)c1ccc([N+](=O)[O-])s1 returned AI-2 QS mod -87*, Rce1 inhib inactive and HIF act -1.
`Cc1ccc(S(=O)(=O)N[C@H]2C=C[C@@H](CC(=O)NCCN3CCCCC3)O[C@H]2CO)cc1` gave PGC1a acetyl inh 105* and C2C12 statin -1.
Cc1cc(-c2nc3ncccc3o2)ccc1N was read as AI-2 QS mod 11, Rce1 inhib inactive, PGC1a acetyl inh 5, C2C12 statin 100* and HIF act 4.
Screening COc1cc(C(=O)N/N=C(\C)c2ccccn2)cc(OC)c1OC returned AI-2 QS mod 1, Rce1 inhib inactive, C2C12 statin -2 and HIF act 0.
Screening Nc1nc2ccc(Oc3ccccc3)cc2s1 returned AI-2 QS mod -81*, Rce1 inhib inactive, PGC1a acetyl inh 1, C2C12 statin 12 and HIF act 2.
`C[C@H](CO)N1C[C@H](C)[C@@H](CN(C)Cc2ccc(Cl)c(Cl)c2)Oc2ccc(NC(=O)Cc3ccccc3)cc2CC1=O` gave PGC1a acetyl inh -18 and C2C12 statin 86*.
For CCN(CC)c1ccc(/C=N/Nc2nc3ccccc3[nH]2)c(O)c1 the results were AI-2 QS mod 42, Rce1 inhib inactive, C2C12 statin -332 and HIF act 83*.
`COC(=O)N(C)C[C@@H]1OCc2cn(nn2)CCCC(=O)N([C@@H](C)CO)C[C@@H]1C` gave PGC1a acetyl inh 1 and C2C12 statin -10.
COc1ccc(NC(=O)N(C)C[C@@H]2OCCCC[C@H](C)Oc3ccc(NC(=O)Nc4ccccc4)cc3C(=O)N([C@H](C)CO)C[C@@H]2C)cc1 was read as PGC1a acetyl inh 7.
O=C(C[C@H]1CC[C@H](NC(=O)C2CCC2)[C@H](CO)O1)NCc1ccccc1Cl was read as PGC1a acetyl inh 4 and C2C12 statin 0.
Screening O=C(CCO)c1ccc(O)cc1 returned AI-2 QS mod 35, Rce1 inhib inactive, PGC1a acetyl inh 4, C2C12 statin 11 and HIF act 0.
`Cc1cccc2cc(C3CC(c4cccs4)=NN3C(=O)CCC(=O)O)c(Cl)nc12` (configuration not stated) gave AI-2 QS mod 5, Rce1 inhib inactive, C2C12 statin -3 and HIF act 0.
Screening CC(C)CNS(=O)(=O)c1cc(C(=O)O)c(Cl)cc1Cl returned AI-2 QS mod 17, Rce1 inhib inactive, PGC1a acetyl inh 8 and HIF act 0.
For C[C@H](CO)N1C[C@H](C)[C@@H](CN(C)Cc2ccc(-c3ccccc3)cc2)Oc2ccc(NS(C)(=O)=O)cc2CC1=O the results were PGC1a acetyl inh -9 and C2C12 statin 29.
For O=C(CSc1nccn1-c1ncc(C(F)(F)F)cc1Cl)c1ccc(Cl)cc1 the results were AI-2 QS mod -7, Rce1 inhib inactive, PGC1a acetyl inh 2, C2C12 statin 95* and HIF act 1.
Screening O=C(Nc1cccc(Cl)c1)c1ccc(OC(=S)N2CCOCC2)cc1 returned AI-2 QS mod 19, Rce1 inhib inactive and HIF act 3.
`O=C(c1ccccc1)N1C[C@@H]2[C@H](c3ccccc31)[C@@H](CO)N2S(=O)(=O)c1ccccc1` gave PGC1a acetyl inh 4 and C2C12 statin 1.
`COc1ccc([N+](=O)[O-])cc1CSc1ccccn1` gave AI-2 QS mod 10, Rce1 inhib active, PGC1a acetyl inh -7, C2C12 statin -4 and HIF act 0.
For O=C(N/N=C/C(Br)=C/c1ccccc1)C(O)c1ccccc1 (configuration not stated) the results were AI-2 QS mod -8, Rce1 inhib inactive, PGC1a acetyl inh -49 and HIF act 3.
`CCOC(=O)C(C)n1cnc2c(nnn2-c2ccc(OC)cc2)c1=O` (configuration not stated) gave AI-2 QS mod 13, Rce1 inhib inactive, PGC1a acetyl inh -4 and HIF act 0.
CN1CCN(Cc2cc(COCc3ccccc3)c3cccnc3c2O)CC1 was read as AI-2 QS mod -65, PGC1a acetyl inh 28, C2C12 statin 59 and HIF act 221*.
Screening Cn1c(SCC(=O)Nc2ccccc2)nnc1-c1ccc(NC(=O)CCc2ccccc2)cc1 returned AI-2 QS mod 16, Rce1 inhib inactive and HIF act 26*.
`O=C(/C=C/c1ccco1)NCc1ccc2c(c1)OCO2` gave AI-2 QS mod -77*, Rce1 inhib inactive, PGC1a acetyl inh -1, C2C12 statin 12 and HIF act 0.
